Tests used:
Assay in all cases: log2 ratio of Biotin-Ahx-Ub-VS probe labelling (fragment/DMSO); higher = less target engagement (more negative = stronger competition), active = hit call of the paper (q ≤ 0.05, log2 ratio ≤ -1)
Conditions in all cases: compound concentration: 200 uM; treatment time: 3 h
ALG13 = molecular target: T1, ALG13 (UniProt Q9NP73)
T1 sequence (whole entry): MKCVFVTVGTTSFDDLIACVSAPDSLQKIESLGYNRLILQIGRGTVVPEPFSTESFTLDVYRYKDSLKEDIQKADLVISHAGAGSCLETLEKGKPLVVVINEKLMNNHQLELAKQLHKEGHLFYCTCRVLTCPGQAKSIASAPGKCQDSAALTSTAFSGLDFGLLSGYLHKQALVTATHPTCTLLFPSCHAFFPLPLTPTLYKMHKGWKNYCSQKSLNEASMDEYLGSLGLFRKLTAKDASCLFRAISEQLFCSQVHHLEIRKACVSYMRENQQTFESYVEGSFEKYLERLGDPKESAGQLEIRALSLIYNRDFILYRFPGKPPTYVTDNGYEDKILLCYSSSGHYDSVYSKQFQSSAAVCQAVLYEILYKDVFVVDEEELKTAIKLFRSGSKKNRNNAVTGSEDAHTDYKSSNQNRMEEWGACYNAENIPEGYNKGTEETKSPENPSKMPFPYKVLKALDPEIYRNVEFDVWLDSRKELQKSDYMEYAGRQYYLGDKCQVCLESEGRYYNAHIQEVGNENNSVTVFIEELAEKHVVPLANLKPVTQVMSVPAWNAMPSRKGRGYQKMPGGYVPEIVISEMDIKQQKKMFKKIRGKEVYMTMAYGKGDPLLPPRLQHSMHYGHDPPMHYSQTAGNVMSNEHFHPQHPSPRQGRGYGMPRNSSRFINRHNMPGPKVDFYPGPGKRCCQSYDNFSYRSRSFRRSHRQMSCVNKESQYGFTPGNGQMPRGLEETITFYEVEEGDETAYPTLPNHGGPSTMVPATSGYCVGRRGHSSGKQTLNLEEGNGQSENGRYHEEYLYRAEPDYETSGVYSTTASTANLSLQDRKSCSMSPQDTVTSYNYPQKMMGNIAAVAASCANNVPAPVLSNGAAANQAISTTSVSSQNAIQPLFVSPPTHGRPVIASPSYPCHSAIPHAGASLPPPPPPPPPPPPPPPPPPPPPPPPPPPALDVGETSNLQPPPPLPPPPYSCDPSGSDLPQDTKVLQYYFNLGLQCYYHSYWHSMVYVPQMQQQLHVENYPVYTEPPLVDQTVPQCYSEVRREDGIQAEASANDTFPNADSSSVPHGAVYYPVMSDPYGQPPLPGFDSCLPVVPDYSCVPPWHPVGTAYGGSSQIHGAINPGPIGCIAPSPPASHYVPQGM
Procedure, shortened: (§1)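 Fragment (200 µM) or vehicle was incubated for 3 h with triplicate HEK293T lysate samples of 495 µg, which were then treated with Biotin-Ahx-Ub-VS at 0.5 µM final for 1 h. Labelled DUBs were enriched on NeutrAvidin, digested with LysC and trypsin, and analysed by diaPASEF LC-MS/MS. Values are average log2 fragment/vehicle ratios from an unpaired t-test on global-median-normalised Spectronaut label-free quantities, using proteins with ≥2 unique peptides.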

ATXN3 = ATXN3 (UniProt P54252)
Procedure, shortened: as §1

BAP1 = molecular target: T2, BAP1 (UniProt Q92560)
T2 sequence (whole entry): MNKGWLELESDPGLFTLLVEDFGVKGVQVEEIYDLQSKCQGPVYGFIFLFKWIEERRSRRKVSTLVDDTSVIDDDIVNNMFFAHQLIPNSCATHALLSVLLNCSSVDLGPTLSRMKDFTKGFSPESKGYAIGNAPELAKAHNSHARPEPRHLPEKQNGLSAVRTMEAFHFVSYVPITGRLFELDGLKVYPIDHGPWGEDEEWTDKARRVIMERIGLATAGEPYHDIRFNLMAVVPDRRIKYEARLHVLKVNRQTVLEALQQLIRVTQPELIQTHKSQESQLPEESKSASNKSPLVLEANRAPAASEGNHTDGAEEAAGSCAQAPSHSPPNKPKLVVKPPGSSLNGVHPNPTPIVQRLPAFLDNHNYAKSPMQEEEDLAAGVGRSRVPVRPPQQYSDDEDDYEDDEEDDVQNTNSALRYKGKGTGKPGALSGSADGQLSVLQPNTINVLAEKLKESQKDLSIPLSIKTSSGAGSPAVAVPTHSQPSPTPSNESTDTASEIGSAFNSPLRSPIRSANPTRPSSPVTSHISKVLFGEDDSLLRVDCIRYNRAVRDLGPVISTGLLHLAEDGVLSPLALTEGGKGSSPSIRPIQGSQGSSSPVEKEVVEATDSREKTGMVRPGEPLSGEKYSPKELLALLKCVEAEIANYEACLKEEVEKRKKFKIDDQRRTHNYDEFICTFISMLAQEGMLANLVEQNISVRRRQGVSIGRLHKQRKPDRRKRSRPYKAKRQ
Procedure, shortened: as §1

EIF3F = EIF3F (UniProt O00303)
Procedure, shortened: as §1

EIF3H = EIF3H (UniProt O15372)
Procedure, shortened: as §1

FAM105A = molecular target: T3, FAM105A (UniProt Q9NUU6)
T3 sequence (whole entry): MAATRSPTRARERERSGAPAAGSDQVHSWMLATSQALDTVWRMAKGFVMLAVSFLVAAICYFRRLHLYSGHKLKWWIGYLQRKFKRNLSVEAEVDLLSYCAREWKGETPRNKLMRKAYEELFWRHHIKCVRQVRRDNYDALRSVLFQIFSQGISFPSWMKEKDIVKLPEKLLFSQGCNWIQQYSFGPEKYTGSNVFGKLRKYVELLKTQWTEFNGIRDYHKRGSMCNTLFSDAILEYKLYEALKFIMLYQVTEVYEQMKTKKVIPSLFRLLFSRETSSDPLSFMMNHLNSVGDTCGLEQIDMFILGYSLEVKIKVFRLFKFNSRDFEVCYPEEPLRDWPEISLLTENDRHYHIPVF
Procedure, shortened: as §1

OTUB1 = OTUB1 (UniProt Q96FW1)
Procedure, shortened: as §1

OTUD4 = molecular target: T4, OTUD4 (UniProt Q01804)
T4 sequence (whole entry): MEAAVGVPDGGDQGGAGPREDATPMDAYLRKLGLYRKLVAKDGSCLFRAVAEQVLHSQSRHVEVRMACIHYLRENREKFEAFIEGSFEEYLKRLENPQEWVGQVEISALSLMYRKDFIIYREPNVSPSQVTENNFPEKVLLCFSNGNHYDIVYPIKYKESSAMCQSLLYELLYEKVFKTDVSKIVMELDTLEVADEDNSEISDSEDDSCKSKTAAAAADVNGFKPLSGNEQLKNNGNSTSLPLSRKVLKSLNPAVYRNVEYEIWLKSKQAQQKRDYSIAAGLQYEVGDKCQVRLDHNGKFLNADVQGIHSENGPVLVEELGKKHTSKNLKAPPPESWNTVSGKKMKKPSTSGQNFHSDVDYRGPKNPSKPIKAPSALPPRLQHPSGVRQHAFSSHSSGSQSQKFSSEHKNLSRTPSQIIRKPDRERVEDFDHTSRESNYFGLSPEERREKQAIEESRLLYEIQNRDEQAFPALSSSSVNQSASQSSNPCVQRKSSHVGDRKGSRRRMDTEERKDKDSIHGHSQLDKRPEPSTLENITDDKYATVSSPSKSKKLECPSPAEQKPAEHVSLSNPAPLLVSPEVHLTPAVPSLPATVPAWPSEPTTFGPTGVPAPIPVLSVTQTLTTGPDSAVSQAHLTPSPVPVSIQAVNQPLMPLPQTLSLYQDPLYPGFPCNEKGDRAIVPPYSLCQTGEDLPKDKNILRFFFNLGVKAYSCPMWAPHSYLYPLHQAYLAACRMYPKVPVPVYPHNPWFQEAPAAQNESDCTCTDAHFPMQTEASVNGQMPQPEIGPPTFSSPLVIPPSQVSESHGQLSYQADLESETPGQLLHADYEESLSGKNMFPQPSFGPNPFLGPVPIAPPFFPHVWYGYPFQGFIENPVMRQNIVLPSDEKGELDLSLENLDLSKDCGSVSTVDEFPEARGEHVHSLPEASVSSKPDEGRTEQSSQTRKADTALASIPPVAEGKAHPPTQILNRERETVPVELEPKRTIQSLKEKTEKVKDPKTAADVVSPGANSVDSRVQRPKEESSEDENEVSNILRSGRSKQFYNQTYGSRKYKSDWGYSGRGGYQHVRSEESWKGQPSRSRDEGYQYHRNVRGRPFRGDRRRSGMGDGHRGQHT
Procedure, shortened: as §1

OTUD5 = molecular target: T5, OTUD5 (UniProt Q96G74)
T5 sequence (whole entry): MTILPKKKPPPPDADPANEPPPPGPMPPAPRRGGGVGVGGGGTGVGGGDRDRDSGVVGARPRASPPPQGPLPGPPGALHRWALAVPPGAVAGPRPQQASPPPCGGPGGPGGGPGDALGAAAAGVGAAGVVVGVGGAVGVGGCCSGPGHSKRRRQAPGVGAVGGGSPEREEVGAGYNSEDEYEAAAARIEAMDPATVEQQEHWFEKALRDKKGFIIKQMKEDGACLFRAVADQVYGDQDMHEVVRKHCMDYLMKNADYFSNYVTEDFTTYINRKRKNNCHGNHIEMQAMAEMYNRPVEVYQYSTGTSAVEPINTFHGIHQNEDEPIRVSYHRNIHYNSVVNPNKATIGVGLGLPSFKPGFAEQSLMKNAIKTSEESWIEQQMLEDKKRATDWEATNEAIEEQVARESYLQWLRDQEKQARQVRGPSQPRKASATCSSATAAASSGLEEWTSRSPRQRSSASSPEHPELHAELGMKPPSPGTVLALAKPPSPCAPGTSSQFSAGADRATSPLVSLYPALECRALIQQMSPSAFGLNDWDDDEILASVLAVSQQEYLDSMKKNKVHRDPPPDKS
Procedure, shortened: as §1

Measured: log2 ratio of Biotin-Ahx-Ub-VS probe labelling

Chain of OTUB1 (Q96FW1 whole entry): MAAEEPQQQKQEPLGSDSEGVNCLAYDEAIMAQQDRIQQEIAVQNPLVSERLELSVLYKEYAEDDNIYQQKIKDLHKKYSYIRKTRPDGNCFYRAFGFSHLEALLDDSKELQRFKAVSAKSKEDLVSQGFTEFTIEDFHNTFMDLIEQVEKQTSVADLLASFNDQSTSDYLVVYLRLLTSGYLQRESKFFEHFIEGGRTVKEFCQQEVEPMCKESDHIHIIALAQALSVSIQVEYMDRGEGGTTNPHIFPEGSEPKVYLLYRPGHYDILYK
Chain of EIF3H (O15372 whole entry): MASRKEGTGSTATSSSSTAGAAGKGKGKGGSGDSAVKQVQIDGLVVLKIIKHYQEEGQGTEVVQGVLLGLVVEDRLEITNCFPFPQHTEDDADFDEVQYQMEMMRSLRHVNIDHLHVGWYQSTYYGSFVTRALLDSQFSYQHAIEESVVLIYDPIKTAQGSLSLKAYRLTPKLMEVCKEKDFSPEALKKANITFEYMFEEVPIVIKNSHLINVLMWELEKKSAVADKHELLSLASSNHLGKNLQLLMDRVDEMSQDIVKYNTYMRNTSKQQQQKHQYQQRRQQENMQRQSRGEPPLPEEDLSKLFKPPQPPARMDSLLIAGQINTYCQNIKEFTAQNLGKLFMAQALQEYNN
Chain of ATXN3 (P54252 whole entry): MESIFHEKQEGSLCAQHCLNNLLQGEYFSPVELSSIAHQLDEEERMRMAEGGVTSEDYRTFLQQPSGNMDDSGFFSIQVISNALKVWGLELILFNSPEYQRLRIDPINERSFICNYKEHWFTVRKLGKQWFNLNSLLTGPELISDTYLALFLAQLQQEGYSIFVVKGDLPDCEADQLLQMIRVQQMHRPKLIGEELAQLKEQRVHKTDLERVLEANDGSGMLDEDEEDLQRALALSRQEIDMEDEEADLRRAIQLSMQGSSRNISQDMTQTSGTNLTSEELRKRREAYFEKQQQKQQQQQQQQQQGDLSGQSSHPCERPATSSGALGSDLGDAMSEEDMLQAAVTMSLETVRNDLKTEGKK
Chain of EIF3F (O00303 whole entry): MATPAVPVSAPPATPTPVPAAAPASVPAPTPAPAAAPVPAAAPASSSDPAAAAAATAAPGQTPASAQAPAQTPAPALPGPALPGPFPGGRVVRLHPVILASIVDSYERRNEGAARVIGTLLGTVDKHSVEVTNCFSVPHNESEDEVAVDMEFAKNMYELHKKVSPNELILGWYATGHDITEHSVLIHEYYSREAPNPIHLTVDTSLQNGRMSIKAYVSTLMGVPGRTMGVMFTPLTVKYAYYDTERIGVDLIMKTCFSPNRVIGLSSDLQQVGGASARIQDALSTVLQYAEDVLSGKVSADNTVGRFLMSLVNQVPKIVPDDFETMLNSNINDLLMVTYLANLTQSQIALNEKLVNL

Cl.Cn1ncc2c1CCCC2NC(=O)CCl (centres undefined)
active: OTUD4 -1.75
inactive: ALG13 0.35 | ATXN3 -0.16 | BAP1 -0.894 | EIF3F -0.378 | EIF3H 0.457 | FAM105A 0.0219 | OTUB1 -0.186 | OTUD5 -0.0276

Reference: the supplement of paper PMC11732987, “Enantioselective OTUD7B fragment discovery through chemoproteomics screening and high-throughput optimisation” (Communications Chemistry, 2025)
